Screening results from PubChem BioAssay.
Compounds with a hit are over-represented: about 11% of the library has one in this group of screens.
IL-1B inflam inh = inflammasome signaling inhibition, IL-1 beta readout; THP-1 LPS/ATP IL-1B secretion, AlphaLISA, 16 h; stronger effect = lower value; activity change, % at 57.5 µM; 360,000 tested, 4.7% active; AID 743279; in the data active = activity change below about -50%; inconclusive = mostly about -30% to -49%; also: % is scaled to controls: 0 for no effect and ±100 for the full control effect
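Secreted IL-1B measured by AlphaLISA bead assay after 16 h compound exposure of THP-1 cells; compounds (final up to 57.5 uM) added 1 h before LPS (250 ng/mL) and ATP (1.25 mM) stimulation; lower signal means less secretion.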
VP16 counter = Gal4-VP16 reporter inhibition counter-screen; Drosophila S2 Gal4-VP16 UAS-luciferase, luminescence, 20 h; Potency, µM (titrated, usually from 53.6 µM), for inactives: top-dose activity, negative = inhibition, actives largely listed as inhibitors; 310,000 tested, 3.5% active; AID 2546;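 also: Gal4-VP16 expression switched on by copper sulfate through the metallothionein promoter; potency is read from the fitted curve at half-maximal effect; % is scaled to controls: 0 for no effect and ±100 for the full control effect; nearly all actives have a fitted effect of over 50% in size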
MCF10A rereplic = inducers of DNA re-replication in MCF 10A breast cells; Potency, µM (top dose mostly 46.1 µM), for the others: top-dose activity, positive = re-replication, most hits filed as activators; 350,000 tested, 2.9% active; MCF 10A DNA re-replication, Hoechst nuclear intensity, 48 h; AID 624296; also: potency is read from the fitted curve at half-maximal effect; % of control where 0% means no effect; nearly all actives have a fitted effect of over 50% in size
SW480 rerep = DNA re-replication induction in SW480 cells | SW480 DNA re-replication, Hoechst DNA content imaging, 48 h | Potency, µM (top dose mostly 46.1 µM), for inactives: at the top dose re-replication activation, most hits filed as activators | 340,000 tested, 1.8% active; also: potency is read from the fitted curve at half-maximal effect; % of control where 0% means no effect; nearly all actives have a fitted effect of over 55% in size
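First, 250 cells per well were seeded. Next, compound or vehicle (23 nL) was pinned in, plates sat 48 hr at 37 C. Finally Hoechst was added for 40 min before fluorescence scanning.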
RORg inh = blocks mouse ROR gamma transcriptional activity; P51450; Drosophila S2 Gal4-RORgamma UAS-luciferase reporter, 20 h; Potency, µM (top dose mostly 53.6 µM), inactives show top-dose activity change, negative = inhibition, actives largely listed as inhibitors; 310,000 tested, 5.4% active; also: potency is read from the fitted curve at half-maximal effect; % is scaled to controls: 0 for no effect and ±100 for the full control effect; nearly all actives have a fitted effect of over 60% in size
Target sequence (P51450 whole entry, looked up, the tested form may be a part): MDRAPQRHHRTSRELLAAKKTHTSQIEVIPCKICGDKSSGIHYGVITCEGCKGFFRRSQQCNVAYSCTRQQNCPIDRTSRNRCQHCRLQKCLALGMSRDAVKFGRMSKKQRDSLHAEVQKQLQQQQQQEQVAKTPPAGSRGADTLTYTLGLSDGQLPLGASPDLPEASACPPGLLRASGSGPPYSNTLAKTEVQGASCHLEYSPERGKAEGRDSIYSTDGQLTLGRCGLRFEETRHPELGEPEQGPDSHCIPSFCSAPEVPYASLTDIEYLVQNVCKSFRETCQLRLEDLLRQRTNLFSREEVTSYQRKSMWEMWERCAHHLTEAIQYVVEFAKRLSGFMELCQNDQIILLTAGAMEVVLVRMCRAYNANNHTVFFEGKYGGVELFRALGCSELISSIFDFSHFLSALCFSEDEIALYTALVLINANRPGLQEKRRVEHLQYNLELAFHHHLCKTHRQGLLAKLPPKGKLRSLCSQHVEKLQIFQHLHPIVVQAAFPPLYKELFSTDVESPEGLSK
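Luciferase reporter read in Schneider cells carrying Gal4-RORγ (mouse) and UAS-Photinus luciferase; cells given compound 1 h before 700 uM copper sulfate induction, then incubated 20 h at ambient temperature.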
Active calls of the source: *; ? = inconclusive; . = no result given; [ ] = dose if it differs, or a comment. Unless noted, calls follow the shape of the dose curve; as a rule, active = well fitted curve in the direction sought with a large enough effect; inconclusive = small, poorly fitted or top-dose-only effect, or another doubt; inactive = no such curve, though single readings can be large; an effect the other way counts as inactive or inconclusive.

SMILES | IL-1B inflam inh | VP16 counter | MCF10A rereplic | SW480 rerep | RORg inh
O=C(NCc1ccco1)/C(=C\c1cccs1)NC(=O)c1ccsc1 | -14.9 | -12.1% | 1.3% | 1.7% | 13.9%
Cc1ccc(-c2csc3n[nH]c(=S)n23)cc1 | 0.0 | 8.91µM* | 0.9% | 3.0% | 2.51µM*
CCOC(=O)[C@]12CCCC=C1N(CCc1ccc(OC)c(OC)c1)C(=O)[C@H](CC(=O)N1CCSCC1)C2 | -9.9 | . | . | . | .
Cc1cccn2c(=O)c3cc(C#N)c(=N)n(CCCN4CCOCC4)c3nc12 | -4.3 | . | ? | 4.11µM* | .
COC(=O)C=CSC(=S)C1CCCC1=N (stereo unspecified) | -2.8 | . | . | . | .
Cc1ccc(N(C(=O)CCl)C(C(=O)NC2CCCCC2)c2cccnc2)cc1C (stereo unspecified) | -100.3* | ? | 7.31µM* | ? | 11.2µM*
O=C1NC(Cc2ccccc2)C(=O)Nc2ccc(Br)cc21 (stereo unspecified) | -3.8 | -20.4% | 1.4% | -7.0% | -4.2%
COc1ccc(OC)c(NC(=O)COC(=O)CC2CCCCC2)c1 | 3.9 | . | -0.5% | -8.6% | .
O=C(Nc1ccc(F)cc1F)c1cccc(C(=O)Nc2ccc(F)cc2F)n1 | 14.4 | ? | 6.51µM* | 16.4µM* | ?
Cc1ccc(C)c(N2CCN(C(=O)c3csc4ccccc34)CC2)c1 | ? | -21.7% | 16.4µM* | 2.6% | ?
FC(F)(F)c1cccc(Oc2nc(-c3ccccc3)nnc2C(F)(F)F)c1 | ? | -10.6% | 14.6µM* | -2.2% | 19.8%
COc1ccc(/C=C/C(=O)N(C)C2CCCCC2)cc1Br | -67.9* | -4.7% | ? | -2.6% | 18.6%
CCc1ccc(OCCNC(=O)c2cccs2)cc1 | -64.3* | ? | ? | -1.0% | 9.7%
CC(C)C[C@H](NC(=O)c1[nH]cnc1C(=O)N[C@@H](Cc1ccccc1)C(=O)OC(C)(C)C)C(=O)OCc1ccccc1 | -6.1 | ? | ? | 1.0% | 7.94µM*
CCCNC(=O)C1(C)CCCN(CC(=O)c2ccc3c(c2)OCCO3)C1 (stereo unspecified) | 0.0 | . | . | . | .
CC(=O)c1ccc2c(c1)Nc1ccccc1S2 | -15.3 | 7.6% | -1.1% | 3.3% | 24.8%
O=C(Cn1cc(COc2ccc(Cl)c(Cl)c2)nn1)NS(=O)(=O)c1ccccc1OC(F)(F)F | 10.0 | . | . | . | .
CCC(=O)c1ccc(N2CCN(C(=O)c3ccccc3Br)CC2)c(F)c1 | -54.6* | ? | -3.7% | 0.5% | -56.3%
Cc1cc(C)n(-c2nc(NCCCN(C)C)c3c4c(sc3n2)CCCC4)n1 | -28.4 | 7.08µM* | ? | ? | 3.98µM*
C=CCNC(=S)NNC(=O)C(CCCC)CC(C)(C)O (stereo unspecified) | 0.0 | 5.62µM* | 4.4% | ? | 2.82µM*
CS(=O)(=O)c1nc(S(=O)(=O)c2ccc(Cl)cc2)c(NCCCn2ccnc2)s1 | -56.2* | -5.6% | 1.5% | 15.2% | 3.9%
CCC(=O)c1ccc(N2CCN(C(=O)c3ccccc3F)CC2)c(F)c1 | 0.0 | -13.9%[10 µM] | 2.1% | 21.8% | 19.2%
NS(=O)(=O)c1ccc(NN=C2CCN(Cc3ccccc3)CC2)c([N+](=O)[O-])c1 | 18.4 | ? | -7.0% | -2.9% | ?
O=C(/C=C/c1ccc(Cl)cc1Cl)NC(=S)Nc1ccc(CN2CCOCC2)cc1 | -14.1 | 4.47µM* | ? | 9.6% | 3.55µM*
CC(C)C[C@@H](CC(=O)N[C@@H](CCCN)CC(=O)N[C@@H]1CCNC[C@H]1C(=O)N[C@H](CC(=O)N[C@@H](CCC(=O)O)CC(=O)O)Cc1ccccc1)NC(=O)[C@@H]1CCCC[C@H]1N | . | 1.0% | . | . | -12.5%
SMILES | IL-1B inflam inh | VP16 counter | MCF10A rereplic | SW480 rerep | RORg inh
Cc1cc(Cl)ccc1Oc1ccccc1C(=O)CC#N | 27.2 | -22.1% | 23.1µM* | 5.5% | ?
CCOC(=O)c1cc(-c2ccccc2)sc1NC(=O)C(C)C | -21.9 | 6.3% | ? | 1.3% | ?
Cc1nc2ccc(C(=O)N(C)Cc3ccccc3)cn2c1N(C)C(=O)CCc1ccccc1 | -2.6 | . | . | . | .
CCc1ccc(-c2n[nH]nc2C2=CC(=O)C[C@H](c3ccc(F)cc3)C2)cc1 | -28.5 | . | . | . | .
COc1cc(NS(=O)(=O)c2ccc(-c3ccc(=O)[nH]n3)o2)cc(OC)c1OC | -25.5 | 3.4% | 3.2% | -26.4% | -6.2%
COCCN(C(=O)COC(=O)/C=C/c1cccc(OC)c1)c1c(N)n(CC(C)C)c(=O)[nH]c1=O | 10.2 | . | -2.1% | -10.1% | .
NC(c1csc(NC(=O)Nc2cccc(Cl)c2)n1)c1ccccc1Cl (stereo unspecified) | -106.6* | . | . | . | .
CCOC(=O)/C=C/C(=O)N1CCN(C(=O)/C=C/C(=O)OCC)CC1 | -100.1* | -10.0% | 14.6µM* | ? | 4.1%
CN(C)CCN1C(=O)c2ccccc2C1=O | 45.2 | . | 13.4% | -9.8% | .
CCc1noc(C)c1C(=O)Nc1nc2c(C)cc(C)cc2s1 | ? | . | ? | 3.3% | .
O=C(NC(=S)NC1CCCCC1)c1ccccc1 | 20.5 | 7.08µM* | 12.7% | -1.5% | 5.01µM*
Cc1nn2c(NCCCN(C)C)c3c(nc2c1-c1ccccc1)CCC3 | -11.0 | -20.1% | 2.6% | -8.2% | 11.2µM*
O=C(/C=C/c1c[nH]c2ccccc12)c1ccccc1 | 4.7 | ? | ? | 18.4µM* | -1.0%
O=C(CNC(=O)c1ccco1)N/N=C/c1ccccc1[N+](=O)[O-] | 2.4 | 2.9% | 2.0% | -0.8% | 12.5%
CN(C(=S)Nc1ccc(Oc2ccccc2)cc1)c1ccc(O)cc1 | -73.4* | -0.9% | ? | 7.1% | -1.1%
Cc1ccccc1NC(=O)CSc1nnc(C)c2ccccc12 | -68.7* | 5.5% | 17.1% | 0.3% | -2.8%
CC(C)(C)n1nnnc1C(c1ccccc1)N1CCN(c2ncc(C(F)(F)F)cc2Cl)CC1 (stereo unspecified) | 0.6 | . | . | . | .
CNC(=S)NNC(=O)CNc1ccc(C)c(Cl)c1 | 8.2 | 12.6µM* | -8.0% | 4.2% | 5.62µM*
Cc1cccc(N=Nc2c(C)nn(-c3ccccc3)c2N)c1C | 0.0 | ? | ? | . | 2.51µM*
